Assay outcomes deposited in PubChem BioAssay by several laboratories.
PREPL inh: human PREPL enzyme inhibition; Q4J6C6; recombinant PREPL, fluorescence polarization activity-based probe; inhibition, % at 5.96 µM; 0.68% of 320,000 active; AID 2751; in the data active = inhibition above about 43%;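 also: 0% = enzyme with DMSO and 100% = wells lacking enzyme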
Target sequence (Q4J6C6 whole entry, looked up): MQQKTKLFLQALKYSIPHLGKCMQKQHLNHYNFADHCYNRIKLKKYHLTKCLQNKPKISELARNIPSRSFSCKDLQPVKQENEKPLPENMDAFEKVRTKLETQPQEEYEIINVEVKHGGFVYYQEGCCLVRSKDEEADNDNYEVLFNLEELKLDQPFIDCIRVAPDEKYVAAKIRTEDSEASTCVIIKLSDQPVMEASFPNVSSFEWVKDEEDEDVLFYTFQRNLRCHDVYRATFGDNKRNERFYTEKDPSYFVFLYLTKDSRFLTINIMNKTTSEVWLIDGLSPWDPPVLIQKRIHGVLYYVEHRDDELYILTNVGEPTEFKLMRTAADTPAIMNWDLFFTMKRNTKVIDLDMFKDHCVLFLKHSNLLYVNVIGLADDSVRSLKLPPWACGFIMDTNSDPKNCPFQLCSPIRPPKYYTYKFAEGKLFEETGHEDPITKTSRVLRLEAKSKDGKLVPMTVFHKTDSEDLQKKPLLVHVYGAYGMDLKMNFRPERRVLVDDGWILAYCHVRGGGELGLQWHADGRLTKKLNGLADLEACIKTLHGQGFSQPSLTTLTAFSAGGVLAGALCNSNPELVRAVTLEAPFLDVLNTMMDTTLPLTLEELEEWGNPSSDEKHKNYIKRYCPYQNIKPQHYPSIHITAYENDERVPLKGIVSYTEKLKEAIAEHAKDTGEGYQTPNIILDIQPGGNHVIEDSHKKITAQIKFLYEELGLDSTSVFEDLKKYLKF
MEKK2 mut-MEK5: signal of MEK5 binding to mutant human MEKK2 PB1 domain | bead flow cytometry, Alexa488-MEK5 binding to MEKK2 mutant | percent response, % at 10 µM | 0.35% of 290,000 active | AID 1530; in the data active = percent response above about 24%, passing the limit was not always enough
ATG4B inhibitor: blocks human ATG4B protease cleavage of LC3 substrate. ATG4B cleavage of LC3-PLA2, NBD-HPC fluorescence, 1 h. inhibition, % at 8.33 µM. 0.51% of 340,000 active. AID 504462; in the data active = inhibition above about 40%
UBC13 inh: inhibitors of human UBC13 polyubiquitin chain formation. TR-FRET. inhibition, % at 20 µM. 0.47% of 330,000 active. AID 485273; in the data active = inhibition above about 45%, passing the limit was not always enough
MEKK2wt PB1 HTS: raises or lowers MEK5 binding to wildtype human MEKK2 PB1 domain; 1.1% of 290,000 active; bead flow cytometry, Alexa488-MEK5 binding to MEKK2 WT; actives lie on both sides; AID 1531; Q9Y2U5; binding response (% of control), % at 10 µM; in the data active = binding response below about 67% or above about 130%
MEKK3 PB1 HTS: MEKK3-MEK5 PB1 interaction, increase or decrease | binding response (% of control), % at 10 µM | bead-based flow cytometry, Alexa488-MEK5 binding to MEKK3; actives lie on both sides; 0 = blocked by unlabeled MEK5, 100 = vehicle | 1.4% of 290,000 active | Q99759 | AID 1529;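 active = binding response more than 3 SD above or below the average of its plate-row segment, actives on both sides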;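 also: Alexa488 bead fluorescence after subtracting the streptavidin-only scavenger bead signal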
MEKK2wt confirm: raises or lowers MEK5 binding to wildtype human MEKK2, retest. binding response (% of control), % at 10 µM. shares compounds with MEKK3 PB1 HTS. 2.4% of 5,900 active. bead flow cytometry, Alexa488-MEK5 binding to MEKK2 WT; actives lie on both sides; in the data active = binding response below about 16% or above about 210%; inactive = in between
MEKK2mut confirm: signal of MEK5 binding to mutant human MEKK2, retest; shares compounds with MEKK3 PB1 HTS; bead flow cytometry, Alexa488-MEK5 binding to MEKK2 mutant; percent response, % at 10 µM; 2% of 5,900 active; AID 1893; in the data active = percent response mostly above about 71%, no sharp cut-off; inactive = mostly below about 38%;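 also: higher means compound restores mutant binding toward wildtype level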
MEKK3 confirm: MEKK3-MEK5 PB1 inhibition, single concentration confirmation; shares compounds with MEKK3 PB1 HTS; bead flow cytometry, Alexa488-MEK5 binding to MEKK3; stronger effect = lower value; binding response (% of control), % at 10 µM; 1.8% of 5,900 active; AID 1894;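 active = binding response below 72% of control, or above a set upper limit, though filed actives all read lower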;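 also: 100% = DMSO only wells and 0% = binding blocked by excess unlabeled MEK5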
The depositor's hits bear a star; x = no result shown; [ ] = remark or other dose. A selection: hits, their analogues and other compounds. The true share with any hit is near 3.1%.

SMILES | PREPL inh | MEKK2 mut-MEK5 | ATG4B inhibitor | UBC13 inh | MEKK2wt PB1 HTS | MEKK3 PB1 HTS | MEKK2wt confirm | MEKK2mut confirm | MEKK3 confirm
O=C(O)c1cccc(NN=C2c3ccccc3-c3ccccc32)c1 | x | 3 | 13 | x | 99 | 108 | x | x | x
CSc1ccc(CNCCCSc2ncccn2)cc1 | 6 | 25* | -6 | 10 | 147* | 111 | 114 | 4 | 105
C=CCNc1oc(COc2ccc(C)cc2)nc1C#N | -1 | -3 | 9 | 2 | 93 | 92 | x | x | x
O=C(CNC(=O)c1ccc(-c2ccccc2)cc1)Nc1cccc(CO)c1 | 10 | x | -6 | 20 | x | x | x | x | x
Cc1cc(C)c(NC(=O)c2ccc(CNS(=O)(=O)c3cc(C(F)(F)F)ccc3Cl)cc2)c(C)c1 | -5 | 1 | -7 | -1 | 104 | 130* | 96 | 0 | 99
O=C(Nc1cccc(C(F)(F)F)c1)C(SCCO)c1ccccc1 (stereo unspecified) | -9 | 0 | -13 | 6 | 105 | 131* | 53 | -28 | 59*
CCN(CCNCC(O)COc1ccccc1C(C)C)c1cccc(C)c1 (stereo unspecified) | 13 | 44* | 12 | 32 | 174* | 109 | 169 | 29 | 95
Cc1nnc(NC(=O)c2c(-c3ccccc3)noc2C)s1 | 7 | 0 | -11 | 0 | 101 | 97 | x | x | x
CC(C)(C)OC(=O)[C@H](CCCCN)NC(=O)c1nc[nH]c1C(=O)N[C@@H](CCCCN)C(=O)OC(C)(C)C | 18 | x | -1 | 7 | x | x | x | x | x
Cc1ccc(N2CC(C(=O)NCCS(=O)(=O)N3CCN(c4ccccc4)CC3)CC2=O)cc1C (stereo unspecified) | -5 | 3 | 2 | -8 | 100 | 95 | x | x | x
COc1cccc(OC)c1C(=O)NC(=S)Nc1ccc2c(c1)OCCO2 | -2 | 2 | -5 | 2 | 127 | 141* | 103 | 3 | 103
CCN(CC)CCC(c1ccc2c(c1)OCO2)c1c(O)cc(OC)cc1OC (stereo unspecified) | 4 | 12 | 9 | 14 | 150* | 119 | 116 | 3 | 105
CC(C)n1cc(CN2CCC(C(=O)Nc3cccc(-c4cccc(Cl)c4)c3)CC2)cn1 | -44 | 34* | -13 | 32 | 183* | 107 | 203 | 73* | 117
Cc1cc(N2CCCC2)ccc1NC(=O)COc1cccc(C(F)(F)F)c1 | 28 | 5 | 6 | -6 | 104 | 100 | x | x | x
CCN(CC)C(=O)CC(c1ccc2c(c1)OCO2)c1c(O)cc(OC)cc1OC (stereo unspecified) | -2 | -5 | -3 | -4 | 97 | 95 | x | x | x
COc1ccc(S(=O)(=O)NCC2CCCN(Cc3cccnc3)C2)cc1 (stereo unspecified) | -5 | -4 | 11 | -4 | 56*[inhibitor] | 89 | 99 | -1 | 95
CCOc1cc(-c2sc(Nc3cc(C)ccc3OC)n[n+]2-c2ccccc2)ccc1OC | 21 | x | 11 | 30 | x | x | x | x | x
O=C(Nc1ccc2c(c1)nc1n2CCN(Cc2ccccc2)C1)c1cccs1 | 6 | 1 | 3 | 0 | 3.0*[inhibitor] | 100 | 100 | -3 | 103
CCOc1ccc2oc(C(=O)OC(C(=O)NC(N)=O)C(C)C)c(C)c2c1 (stereo unspecified) | -4 | -5 | 2 | 4 | 96 | 99 | x | x | x
CCCCc1ccc(S(=O)(=O)NC2CCS(=O)(=O)C2)cc1 (stereo unspecified) | -4 | -24 | -9 | -12 | 88 | 89 | x | x | x
NNc1nc(-c2ccccc2)nc2sc3c(c12)CCCC3 | 9 | 1 | 30 | -9 | 114 | 142* | 103 | 15 | 106
O=C(Cn1cnc([N+](=O)[O-])n1)N/N=C/c1ccccc1O | 16 | 7 | -9 | -5 | 102 | 101 | x | x | x
CCC(O)(CC)C(=O)N/N=C/c1cc(Br)cc(Br)c1O | -5 | 23 | 9 | 3 | 127 | 134* | 104 | 3 | 103
CCOc1ccc(S(=O)(=O)NCCC(=O)NCc2ccc(OC)c(OC)c2)cc1 | 7 | x | -8 | 3 | x | x | x | x | x
CN(C)CCCN1c2ccc([N+](=O)[O-])cc2CCc2cc([N+](=O)[O-])ccc21 | 18 | 14 | 1 | -11 | 150* | 111 | 113 | 6 | 104
SMILES | PREPL inh | MEKK2 mut-MEK5 | ATG4B inhibitor | UBC13 inh | MEKK2wt PB1 HTS | MEKK3 PB1 HTS | MEKK2wt confirm | MEKK2mut confirm | MEKK3 confirm
CN1CCN(Cc2cc(Cl)c3cccnc3c2OC(=O)c2cccs2)CC1 | 9 | -1 | -1 | -2 | 94 | 72*[inhibitor] | 105 | -1 | 100
COc1cc(NS(=O)(=O)c2ccc(NC(=S)NC(=O)C(C)(C)C)cc2)nc(OC)n1 | 1 | -23 | -12 | 0 | 51 | 38*[inhibitor] | 98 | 0 | 105
COC(=O)c1cc(NC(=O)c2ccccc2)c(=O)oc1/C=C/Nc1ccc(Oc2ccccc2)cc1 | x | 734* | 2 | -147 | 218* | 85 | 87 | -30 | 73
CCCc1nc(SCC(=O)Nc2nnc(CC)s2)c2c(C)c(C)sc2n1 | -7 | 9 | -4 | 5 | 115 | 122* | 99 | 3 | 100
C[C@H](NC(=O)c1nc[nH]c1C(=O)N1CCN(c2ccccc2)CC1)C(=O)OC(C)(C)C | 4 | -3 | -6 | -4 | 92 | 79*[inhibitor] | 96 | -2 | 101
Cc1ccc2[nH]c(=O)c(C3=NN(C(=O)CCC(=O)O)C(c4cccs4)C3)c(-c3ccccc3)c2c1 (stereo unspecified) | -1 | 0 | -4 | -5 | 102 | 133* | 88 | -4 | 102
Cn1cc(Cl)c(C(=O)OCC(=O)c2ccccc2)n1 | 16 | -1 | -2 | -2 | 103 | 105 | x | x | x
CCCC(=O)NCCc1nc2ccccc2n1CCC | -2 | 6 | -2 | -1 | 101 | 100 | x | x | x
COc1ccccc1N1CCN(S(=O)(=O)c2ccccc2F)CC1 | 10 | -21 | 13 | 14 | 63 | 45*[inhibitor] | 106 | 6 | 102
COc1ccc(Cn2c(-c3ccc(OC)cc3)nc3c(c(=O)c4ccccc4n3C)c2=O)cc1 | -16 | 11 | x | 10 | 94 | 102 | x | x | x
